Measurements: PubChem BioAssay (NCI)
The panel holds about 83,000 compounds, 20% with a hit somewhere; the sample as a whole holds those more often.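 A percent growth of 40 corresponds to 60% growth inhibition; 0 means no net growth; -100 means all cells died. Active threshold: below 10.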 A number with no mark means an inactive call. Calls of active or inactive are those of the source.

Assays:
Test in all cases: NCI-60 one-dose screen, 48 h (100 = growth as untreated, 0 = no growth, -100 = all killed)
Conditions in all cases: 10 µM unless noted
[1] = tested on: DU-145 prostate
[2] = tested on: K-562 leukemia
[3] = tested on: MALME-3M melanoma
[4] = tested on: MDA-MB-231 breast
[5] = tested on: RXF 393 renal
[6] = tested on: SF-268 CNS
[7] = tested on: SF-295 CNS
[8] = tested on: SF-539 CNS
[9] = tested on: M14 melanoma
[10] = tested on: HCT-15 colon
[11] = tested on: HT29 colon
[12] = tested on: SNB-75 CNS
[13] = tested on: SNB-19 CNS
[14] = tested on: U251 CNS
[15] = tested on: PC-3 prostate
[16] = tested on: SK-MEL-5 melanoma
[17] = tested on: LOX IMVI melanoma
[18] = tested on: SK-MEL-28 melanoma

Structure (SMILES)	growth [1]	growth [2]	growth [3]	growth [4]	growth [5]	growth [6]	growth [7]	growth [8]	growth [9]	growth [10] [%]	growth [11]	growth [12]	growth [13]	growth [14]	growth [15]	growth [16]	growth [17]	growth [18]
CC1(c2ccccc2)OC1C(=O)O (configuration not stated)	108%	111%	88.5%	110%	103%	106%	101%	96.1%	95.2%	106	102%	91.6%	109%	117%	106%	103%	97.4%	98.7%
Cc1ccc(N(CC(=O)Nc2ccc(S(=O)(=O)NC3CCN(C)CC3)cc2)S(=O)(=O)c2ccc(Cl)cc2)cc1	71.9%	19.5%	-47.5% (active)	53.6%	36.4%	68.7%	101%	85.4%	63%	90.6	10.2%	58.7%	88.3%	19.5%	84.1%	-9.84% (active)	-58.1% (active)	-68.3% (active)
N#Cc1cnc2cc(OC[C@@H](O)CO)c(NC(=O)CC3CSSC3)cc2c1Nc1ccc(OCc2cccc(F)c2)c(Cl)c1	-85.1% (active)	-37.4% (active)	-67.6% (active)	-60.5% (active)	-72.9% (active)	-57% (active)	-80.5% (active)	-79.7% (active)	-78.7% (active)	22	-81.6% (active)	-88% (active)	-66% (active)	-70.2% (active)	-82.3% (active)	-97% (active)	-84.2% (active)	-71.9% (active)
Cn1c(=O)c2c(ncn2CC(=O)Nc2ccc(S(N)(=O)=O)cc2)n(C)c1=O	107%	97.4%	118%	105%	106%	101%	103%	96.3%	97.1%	106	94.8%	87.8%	102%	96.6%	83.4%	111%	97.6%	115%
